IL2 activator: qHTS of IL-2 Activators; IL-2 activation reporter assay, cell-based qHTS; stimulated with anti-CD3/CD4/CD28 beads; in transgenic mouse T cells; activation, % (series mostly up to about 46 µM); actives 0.065% (n = 360,000); AID 652025, 2013; in the data active means activation above about 50%; inconclusive means mostly about 30% to 49%
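Unstimulated transgenic mouse T cells; 60-min compound exposure; bead-based TCR/CD4/CD28 stimulation; 18 h culture, 37 degrees C; dual fluorescence (EGFP, DsRed) plate cytometry.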
ELG1 DNA repair: qHTS screen for small molecules that inhibit ELG1-dependent DNA repair in human embryonic kidney (HEK293T) cells expressing luciferase-tagged ELG1 | HEK293T ELG1-luciferase reporter, luminescence, 16 h; DNA damage induced by 5-fluorouridine | Potency, µM (titrated, usually from 46.1 µM), hits mostly inhibitors | actives 2.3% (n = 330,000); further: nearly all actives have a fitted effect of over 55% in size
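HEK293T cells expressing luciferase-tagged ELG1 (2,000/well) received 5-Fluorouridine plus compound or DMSO for 16 hr at 37 °C. Luciferase was read by ONE-Glo luminescence after 30 min at room temperature.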
BRCA1 expr act: qHTS Assay to Identify Small Molecule Activators of BRCA1 Expression. MCF7-BRCA1-FFLuc reporter, luminescence, 48 h; response scale: scaled: vehicle 0%, 10 µM genistein 100%. Potency, µM (series often up to 46.1 µM), actives largely listed as activators. actives 1.1% (n = 380,000). AID 624202, 2012; further: nearly all actives have a fitted effect of over 80% in size
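Compounds are tested at multiple concentrations on MCF7 BRCA1-luciferase reporter cells seeded at 2000 per well; after 48 h, a single luminescence end-point is taken and curves fitted to the normalized data.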
Nrf2 activator: qHTS of Nrf2 Activators | Potency, µM (doses to about 46.1 µM), actives largely listed as activators | AREc32 ARE-luciferase reporter (MCF7-derived line), luminescence, 24 h | actives 0.31% (n = 410,000); further: nearly all actives have a fitted effect of over 65% in size
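Luminescent ARE reporter assay in AREc32_Fluc cells: overnight plating at 37 deg C, 24 hr compound incubation, Steady-Glo added, 30 min RT before reading.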
ELG1 FLuc counter: qHTS screen for small molecules that inhibit ELG1-dependent DNA repair: Hit Confirmation in Cell-Based Luciferin Assay; actives 3% (n = 350); shares compounds with ELG1 DNA repair; Potency, µM (top dose mostly 46.1 µM), usual class: inhibitors; cell-free firefly luciferase luminescence counter-screen, ViewLux
ELG1 Luc conf: HTS assay for small molecules that inhibit ELG1-dependent DNA repair in human embryonic kidney (HEK293T) cells expressing luciferase-tagged ELG1: Hit Confirmation; AID 624248, 2012; actives 68% (n = 670); Potency, µM (highest dose often 46.1 µM), most hits filed as inhibitors; shares compounds with ELG1 DNA repair; HEK293T ELG1-luciferase levels, luminescence; cells co-treated with 5-fluorouridine; further: nearly all actives have a fitted effect of over 55% in size
ELG1 MMS Luc: MMS-stimulated human ELG1 repair inhibition, confirmed | shares compounds with ELG1 DNA repair | HEK293T luciferase-tagged ELG1 level, MMS stimulated | Potency, µM (titrated, usually from 46.1 µM), actives largely listed as inhibitors | actives 53% (n = 670); further: nearly all actives have a fitted effect of over 60% in size
ELG1 5FU viab: qHTS screen for small molecules that inhibit ELG1-dependent DNA repair: Hit Confirmation with 5FU Viability; cell viability with 5-FU, ELG1-dependent repair; 670 tested, under 10 active; Potency, µM (highest dose often 46.1 µM), usual class: cytotoxic; shares compounds with ELG1 DNA repair;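 further: ELG1-luc HEK293T cells cotreated with 5-fluorouridine at 10 µM final; viability measured 16 h after compound addition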
ELG1 MMS cell: qHTS screen for small molecules that inhibit ELG1-dependent DNA repair: Hit Confirmation with MMS Viability; shares compounds with ELG1 DNA repair; Cell viability with MMS, ELG1-dependent DNA repair; Potency, µM (series often up to 46.1 µM), most hits filed as cytotoxic; actives 33% (n = 670); AID 624251, 2012;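 further: ELG1-luc HEK293T cells co-treated with 10 µM MMS; viability read 16 h after compound addition; nearly all actives have a fitted effect of over 60% in size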
ELG1 unstim viab: qHTS screen for small molecules that inhibit ELG1-dependent DNA repair: Hit Confirmation with Unstimulated Viability Assay; Potency, µM (doses to about 45.9 µM), usual class: cytotoxic; actives 8% (n = 900); shares compounds with ELG1 DNA repair; cell viability counter-screen, unstimulated, luminescence;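 further: compound exposure lasted 16 hours before reading; nearly all actives have a fitted effect of over 55% in size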
FLuc enzyme: qHTS screen for small molecules that inhibit ELG1-dependent DNA repair: Hit Confirmation in Biochemical Luciferin Assay. shares compounds with ELG1 DNA repair. AID 624253, 2012. actives 10% (n = 350). Potency, µM (titrated, usually from 57.5 µM), actives largely listed as inhibitors. purified firefly luciferase, luminescence counter-screen
Hits are given with their value; - = inactive; ? = inconclusive; . = no result shown. The list is not random: actives were taken first. Their share in the collection is about 3.1%. Unless noted, the call rests on the fitted dose curve; in most records, active means well fitted curve in the direction sought with a large enough effect; inconclusive means small, poorly fitted or top-dose-only effect, or another doubt; inactive means no such curve, though single readings can be large; an effect the other way counts as inactive or inconclusive.

SMILES	IL2 activator	ELG1 DNA repair	BRCA1 expr act	Nrf2 activator	ELG1 Luc conf	ELG1 MMS Luc	ELG1 5FU viab	ELG1 MMS cell	ELG1 unstim viab	others
O=C(NCc1cccs1)c1ccccc1	-	-	-	-	.	.	.	.	.
CN(C)S(=O)(=O)c1cccc(CSCc2cccc(S(=O)(=O)N(C)C)c2)c1	-	1.3µM	-	-	?	1.1µM	-	1.1µM	?
C=C[C@@]1(C)C[C@H](OC(=O)CSC(C)(C)CNC(=O)[C@@H](N)C(C)C)[C@@]2(C)C(C)CC[C@@]3(CCC(=O)[C@@H]32)[C@H](C)[C@H]1O (some centres undefined)	.	.	-	.	.	.	.	.	.
Cc1nc2sc3c(NCc4ccco4)ncnc3c2c2c1COC(C)(C)C2	-	2.6µM	-	-	3.5µM	22µM	?	-	?	ELG1 FLuc counter=-;FLuc enzyme=-
CCCCN(C)C(=O)Cn1cnc2sc(C)c(S(=O)(=O)N3CCC(C)CC3)c2c1=O	.	.	.	-	.	.	.	.	.
Oc1c(C(Nc2nccs2)c2ccc(C(F)(F)F)cc2)ccc2cccnc12 (centres undefined)	-	2.6µM	-	-	.	.	.	.	.
COc1ccccc1N1CCN(C(=O)CCCN2C(=O)c3cccc4cccc(c34)C2=O)CC1	-	4.6µM	-	-	7.9µM	?	?	-	?
Cc1cc2oc(=O)cc(COC(=O)c3n[nH]c4ccccc34)c2cc1C	-	-	-	-	.	.	.	.	.
Cc1nnc(NC(=O)c2cc(-c3ccco3)nc3ccccc23)s1	.	-	.	.	.	.	.	.	.
COc1ccc2ncn(-c3ccccc3)c2c1	-	2.3µM	-	-	?	?	-	?	-
COc1ccc(C2(C)NC(=O)N(CC(=O)NC3CC3)C2=O)cc1 (centres undefined)	-	-	-	-	.	.	.	.	.
O=C(OCc1ccccc1)c1c(-c2ccccc2)oc2c1C(OCCO)CCC2 (centres undefined)	-	.	-	-	.	.	.	.	.
CC(C)Oc1ccc(-c2nc(NCC3CCCO3)c3ccccc3n2)cc1 (centres undefined)	-	?	-	-	.	.	.	.	.
Cc1cccc(N(C)S(=O)(=O)c2nnc(NC(=O)C(C)Oc3ccccc3)s2)c1 (centres undefined)	.	.	.	-	.	.	.	.	.
N#Cc1cc2cc3c(cc2nc1SCC(=O)N1CCOCC1)OCO3	-	?	-	-	.	.	.	.	-	ELG1 FLuc counter=-;FLuc enzyme=-
CC(=O)Nc1cccc(-c2cnc(N)c(C(=O)c3cccnc3)n2)c1	-	0.46µM	-	-	0.79µM	2.8µM	-	?	?	ELG1 FLuc counter=?;FLuc enzyme=-
COc1ccc(CCN2C(=O)CSC2=Nc2ccc(C(C)C)cc2)cc1OC	-	4.1µM	-	-	25µM	2.5µM	?	2µM	16µM
Cc1ccccc1-c1cc(=O)c2ccccc2o1	-	-	-	-	.	.	.	.	.
Cc1ncoc1C(=O)NC1CCCc2c1cnn2-c1ccc(C(C)(C)C)cc1 (centres undefined)	-	1.3µM	-	-	?	0.79µM	-	0.79µM	8.9µM
COc1ccc(-n2nc(C(=O)NCC(=O)Nc3cc(OC)c(OC)c(OC)c3)c3ccccc3c2=O)cc1	-	3.3µM	-	-	3.2µM	13µM	-	-	?	ELG1 FLuc counter=-;FLuc enzyme=-
COc1c(C)cc(S(=O)(=O)NCCc2c(C)[nH]c3ccccc23)c(C)c1C	.	.	.	-	.	.	.	.	.
CCOc1cccc(C(=O)N(Cc2ccc(CC)cc2)C2CCS(=O)(=O)C2)c1 (centres undefined)	.	.	.	-	.	.	.	.	.
CC(=C/c1ccccc1)/C=N/n1c(-c2ccncc2)n[nH]c1=S	-	2.3µM	-	-	2.8µM	?	-	-	-
c1ccc(N=Nc2cn[nH]c2-c2ccco2)cc1	-	-	-	10µM	.	.	.	.	.
O=c1cc(-c2ccccc2)oc2ccc(Cl)cc12	-	.	?	?	.	.	.	.	.
SMILES	IL2 activator	ELG1 DNA repair	BRCA1 expr act	Nrf2 activator	ELG1 Luc conf	ELG1 MMS Luc	ELG1 5FU viab	ELG1 MMS cell	ELG1 unstim viab	others
Cc1nc(Nc2ccc(Cl)cc2)c2nnn(Cc3ccccc3)c2n1	-	-	-	-	.	.	.	.	.
CCOc1cc(N2CCOCC2)c(OCC)cc1NC(=O)c1nn(CC)c(=O)c2ccccc12	-	2.3µM	-	-	2.2µM	14µM	-	?	?
Cc1cc2cc3c(cc2nc1SCC(=O)N1CCOCC1)OCO3	-	-	-	-	.	.	.	.	-	ELG1 FLuc counter=-;FLuc enzyme=-
COc1ccc(-c2oc(=O)c3cc(OC)c(OC)cc3c2/C=C/c2cccc([N+](=O)[O-])c2)cc1	-	1.6µM	-	-	?	-	-	?	-
COc1ccc(C2CC(=O)Nc3c2c(C)nn3-c2nncc(-c3ccc(C)cc3)n2)c(OC)c1OC (centres undefined)	.	.	.	-	.	.	.	.	.
O=C(Nc1cccc(/C=C/c2ccccn2)c1)c1ccc(-n2cncn2)cc1	-	3.3µM	-	?	13µM	?	-	?	?
CN(CCCC(=O)Nc1ccncc1)S(=O)(=O)c1ccc(Cl)cc1	-	2.3µM	-	-	-	7.9µM	-	7.9µM	?	ELG1 FLuc counter=-;FLuc enzyme=-
